Jurkat NFkB inh = lowers PMA/ionomycin-induced NF-kB signal in Jurkat cells; PMA/ionomycin-induced NF-kB luciferase reporter, luminescence; inhibition, % at 4 µM; hit rate 0.53% among 330,000; in the data active means inhibition above about 50%
Gli-Sufu antag = Gli-Sufu pathway antagonism | Sufu-KO-LIGHT fibroblasts, Gli luciferase reporter luminescence | inhibition, % at 5 µM | AID 588413 | hit rate 0.74% among 340,000;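 active means inhibition above about 55%, limit read from the data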
697 NFkB inh = inhibitors of the PMA/ionomycin-induced NF-kB reporter in 697 B cells; inhibition, % at 4 µM; 697 B-cell NF-kB luciferase reporter, 16 h; hit rate 0.33% among 330,000; in the data active means inhibition above about 35%
Beta cell apopt = beta cell apoptosis inhibition; INS-1E cytokine-induced death, ATP luminescence, 48 h; percent of positive-control rescue, neutral wells zero; protection from apoptosis, % (no concentration beside the values); hit rate 0.8% among 300,000;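 active means Every replicate reaches about 75%, or at least half do and their mean reaches it too, limit read from the data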;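 further: higher means more ATP so stronger rescue from cytokine killing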
Gli-Sufu confirm = confirmation of Gli-SUFU pathway antagonists | shares compounds with Gli-Sufu antag | Sufu-KO-LIGHT cells, Gli luciferase reporter, luminescence | inhibition, % at 5 µM | hit rate 40% among 2,500 | AID 602428;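 active means mean inhibition at 5 µM reaching about 45%, limit read from the data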
SufuKO cytotox = cytotoxicity counter-screen for Gli-SUFU antagonists; cytotoxicity, % at 5 µM; AID 651994; Sufu-KO-LIGHT cells cytotoxicity, ATP luminescence; shares compounds with Gli-Sufu antag; hit rate 32% among 2,500;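 active means mean cytotoxicity at 5 µM above about 25%, limit read from the data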;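 further: cells exposed to compound overnight for roughly 16 to 18 hours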
Wnt3a cs = Wnt3a reporter inhibition counter-screen; hit rate 20% among 2,500; inhibition, % at 6.25 µM; AID 651995; shares compounds with Gli-Sufu antag; Wnt-LIGHT cells, Wnt3a-driven luciferase reporter, luminescence;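 active means mean inhibition above about 25%, limit read from the data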
Large screens that a line does not name were inactive (follow-up assays come after a bar, where shown). Hits are enriched below; roughly 1.8% of the tested compounds scored in any of these assays.

Cc1cccc(NC(=O)c2cccc(S(=O)(=O)Nc3ccccc3C(=O)O)c2)c1	none
CC1Cc2ccccc2N1S(=O)(=O)c1cccc(C(=O)N2CCCCC2)c1 (stereo not drawn)	none (no result: Beta cell apopt)
COc1ccccc1NC(=O)COc1ccc2c(c1)OCO2	Gli-Sufu antag 59 | Gli-Sufu confirm inactive | SufuKO cytotox inactive | Wnt3a cs inactive
Cc1cccc(NC(=O)c2onc3c2CCCC3)c1C	none
CCOC(=O)C1=CN(C)CCC1=O	none (no result: Jurkat NFkB inh, 697 NFkB inh, Beta cell apopt)
CC[n+]1c(/C=C/N(C)c2ccccc2)oc2ccc(Cl)cc21	Gli-Sufu antag 79.1 | Gli-Sufu confirm 82.7 | SufuKO cytotox 26.8 | Wnt3a cs 39.2
COc1cccc2cc(C(C)N(CCCN3CCOCC3)C(=S)Nc3ccccc3C)oc12 (stereo not drawn)	none
COc1cccc(/C=N/NC(=O)C(=O)Nc2ccccc2OC(F)(F)C(F)F)c1O	Gli-Sufu antag 79.8, Beta cell apopt 82.5 | Gli-Sufu confirm 71.5 | SufuKO cytotox 47.2 | Wnt3a cs 65.6
COc1ccc(-c2nc(CN3CCN(c4ncnc5ccccc45)CC3)c(C)o2)c(OC)c1	Gli-Sufu antag 60 | Gli-Sufu confirm inactive | SufuKO cytotox inactive | Wnt3a cs inactive
CC1Cc2ccccc2N1S(=O)(=O)c1cccc(C(=O)c2nccn2C)c1 (stereo not drawn)	none
O=c1cc(CSc2ccc(Cl)cc2)nc(-c2ccccc2)[nH]1	none
COc1ccc(OCC(O)Cn2c(=N)n(CCN3CCOCC3)c3ccccc32)cc1 (stereo not drawn)	Gli-Sufu antag 63 | Gli-Sufu confirm inactive | SufuKO cytotox inactive | Wnt3a cs inactive
COc1ccc(OC)c(C(=O)c2ccc(C(=O)Nc3ccc4ccccc4c3)cc2)c1	none
C/C(Cl)=C\Cn1c(O)c(N=NC(N)=S)c2ccccc21	none
CS(=O)(=O)c1nc(S(=O)(=O)c2ccc(Cl)cc2)c(NCCCn2ccnc2)s1	Gli-Sufu antag 57.0 | Gli-Sufu confirm inactive | SufuKO cytotox inactive | Wnt3a cs inactive
CS(=O)(=O)c1nc(S(=O)(=O)c2ccc(Cl)cc2)c(NCCN2CCOCC2)s1	none
CCOC(=O)c1ccccc1NC(=O)COC(=O)c1c(CC)noc1C	none
O=C1CCc2cc(S(=O)(=O)NCc3ccccc3)cc3c2N1CC3	none
COc1ccccc1N1CCN(C(=O)CSc2ccccc2)CC1	none
c1ccc(CCc2nc(-c3ccccc3)no2)cc1	none
Cc1cc(-c2cccnc2)c(C#N)c(SCc2cccc(F)c2)n1	none | Gli-Sufu confirm inactive | SufuKO cytotox inactive | Wnt3a cs inactive
Cc1ccc(S(=O)(=O)CCC(=O)OCc2ccc(S(=O)(=O)C(C)C)cc2)cc1	none
CC1CCC(C(C)C)C(OCC(O)CN2CCOCC2)C1 (stereo not drawn)	none | Gli-Sufu confirm inactive | SufuKO cytotox inactive | Wnt3a cs inactive
O=C(Nc1cccc(C(F)(F)F)c1)C1CCN(S(=O)(=O)c2ccc(N3CCCC3=O)cc2)CC1	none | Gli-Sufu confirm 57.6 | SufuKO cytotox inactive | Wnt3a cs inactive
N#Cc1cccc(NC(=O)CCN2C(=O)C3CCCCC3C2=O)c1 (stereo not drawn)	none
COc1cc2c(cc1OC)C(COc1ccccc1OC)N(C(=O)c1ccco1)CC2 (stereo not drawn)	Gli-Sufu antag 62 | Gli-Sufu confirm inactive | SufuKO cytotox inactive | Wnt3a cs inactive
CCN1CC2=C(OC(N)=C(C#N)C2c2cccs2)/C(=C\c2cccs2)C1 (stereo not drawn)	Gli-Sufu antag 77 | Gli-Sufu confirm inactive | SufuKO cytotox inactive | Wnt3a cs inactive
O=C(NC(c1cccnc1)C(F)(F)F)c1cc(COc2ccc3c(c2)CCCC3)on1 (stereo not drawn)	Gli-Sufu antag 61, Beta cell apopt 107 | Gli-Sufu confirm 59 | SufuKO cytotox 31 | Wnt3a cs inactive
Cc1cc(C(=O)Nc2cnc3ccccc3c2)ccc1[N+](=O)[O-]	none
O=Cc1cn(-c2ccccc2)nc1-c1cc2cc(O)ccc2oc1=O	none
Cc1ccn(CCSCC(=O)O)n1	none (no result: Beta cell apopt) | Gli-Sufu confirm inactive | SufuKO cytotox inactive | Wnt3a cs inactive
O=C(NCC1CCCO1)c1cc(-c2ccccc2F)no1 (stereo not drawn)	none
Cc1ccc(S(=O)(=O)N2CCSC2)cc1C	Gli-Sufu antag 56 | Gli-Sufu confirm inactive | SufuKO cytotox inactive | Wnt3a cs inactive
COc1ccc(N2CCN(S(=O)(=O)c3ccc(OC)c(C(=O)N4CCCC4)c3)CC2)cc1	Gli-Sufu antag 70 | Gli-Sufu confirm inactive | SufuKO cytotox inactive | Wnt3a cs inactive

Screening results (PubChem)
